# From PubChem BioAssay AID720650 (Broad Institute, 2013)
# Values without a mark were called inactive. Active and inactive are the calls of the source. The rule behind the calls is not given here.
# Assay: Biochemical counterscreen for C difficile toxins, absence of UDPG, inhibitor dose response (AID 720650)
# Conditions: series mostly up to 19.5 µM
row,Structure (SMILES),AC50
1,CC[C@H](C)[C@@H]1NC(=O)c2cc([N+](=O)[O-])cc(I)c2NCC[C@@H](C(N)=O)NC(=O)[C@H](CCCN=C(N)N)NC1=O,inactive
2,CCCc1cc(-c2n[nH]c(C(=O)OCC)c2-c2cscn2)c(O)cc1O,inactive
3,Cc1ccc(CSc2nc3nc(C)cc(C)c3c(=O)[nH]2)cc1,inactive
4,O=C(c1cn(-c2ccccc2)nc1-c1ccncc1)n1nnc2ccccc21,inactive
5,Cc1ccc(C(=O)NC(=S)NNC(=O)CC#N)cc1,5.73 µM (active)
6,O=C(CSc1nc2ccccc2[nH]1)NC1CCCc2ccccc21 (centres undefined),> 39 µM
7,Cc1cc(SCC(=O)N/N=C/c2ccco2)nc2ccccc12,> 39 µM
8,CCOC(CCNC(=O)c1cn(CCOC)c(=O)c2c1c1ccccc1n2C)OCC,inactive
9,Cc1cc(C(=O)Nc2ncc(C)s2)c2ccccc2n1,inactive
10,CC(=O)C1=CCC(c2ccccc2)N(S(=O)(=O)c2ccc(C)cc2)C1 (centres undefined),inactive
11,Cc1cc(C)c(NS(=O)(=O)c2cccc3cccnc23)c(C)c1,inactive
12,COc1ccc(C)cc1NC(=O)C(OC(=O)C1=NNC(=O)CC1)c1ccccc1 (centres undefined),inactive
13,Cc1ccc(S(=O)(=O)Oc2ccccc2/C=C2/SC(=O)NC2=O)cc1,inactive
14,Cc1ccc(CN2C(=O)CN=C(c3ccccc3)c3ccccc32)cc1,inactive
15,O=C(NC(=S)NNS(=O)(=O)c1ccccc1)c1cccnc1,inactive
16,NS(=O)(=O)c1ccc(NC(=S)NCc2ccc3c(c2)OCO3)cc1,> 39 µM
17,O=c1[nH][nH]c(=O)c2c1[nH]c(=S)n2Cc1ccccc1,inactive
18,CCOC(=O)c1[nH]nc(-c2cc(CC)c(O)cc2O)c1-c1cscn1,inactive
19,Cc1cc(C)nc(/N=C(\N)Nc2ccccc2-c2ccccc2)n1,> 39 µM
20,COc1cc(C=C2CN(C)C(=O)C2=O)ccc1O,inactive

row,Structure (SMILES),AC50
1,O=S(=O)(Oc1ccccc1-c1ccccc1)c1ccccc1,inactive
2,Nc1ccc2c(c1)Nc1ccccc1CC2,9.36 µM (active)
3,COc1cccc(Oc2ccc3nnc(C(F)(F)F)n3n2)c1,inactive
4,CC(Sc1nc(N)cc(=O)[nH]1)C(=O)NCC(=O)Nc1ccc(F)c(F)c1F (centres undefined),inactive
5,O=C(NNc1nc2c(F)cc(F)cc2s1)C1COc2ccccc2O1 (centres undefined),0.699 µM (active)
6,COc1cc(/C=N/NC(=O)C2COc3ccccc3O2)ccc1O (centres undefined),inactive
7,O=S(=O)(NC1CCCCCCC1)c1ccc(F)cc1,inactive
8,Cc1nc2[nH]c(=S)[nH]c2c(=O)[nH]1,> 39 µM
9,Cn1cc(S(=O)(=O)CC(=O)N2CCCc3ccccc32)c2ccccc21,inactive
10,CCNC(=O)C[C@@H]1CC[C@H]2[C@@H](COc3ccc(NC(C)=O)cc3C(=O)N2C)O1,inactive
11,CCOc1ccc(S(=O)(=O)NCCC(=O)NCc2ccccn2)cc1,inactive
12,COc1ccc(NC(=O)Nc2nc(C)cc(C)n2)c(OC)c1,inactive
13,COc1ccc(/C=N/N=C2/NC(=O)C(CC(=O)NC(N)=O)S2)cc1 (centres undefined),inactive
14,CN(C(=O)COC(=O)CNC(=O)c1ccccc1Cl)c1ccccc1,inactive
15,Cc1ccccc1C(C(=O)NC1CCCCC1)N(C(=O)c1ccccn1)c1cccnc1 (centres undefined),inactive
16,O=C(O)c1ccc(-c2nnc(-c3ccccc3)o2)cc1,inactive
17,COC(=O)C1=C(c2ccc(F)cc2OCc2ccccc2)C[C@@H]2CC[C@H]1N2C(=O)NCCOc1ccccc1,inactive
18,Nc1ncc(S(=O)(=O)c2ccc([N+](=O)[O-])cc2)s1,inactive
19,CC(=O)Nc1ccc(NC(=O)CN2CCN(c3ccccn3)CC2)cc1,inactive
